mHTT-CaM PPI inh: disrupts binding of mutant huntingtin to calmodulin | P42858 | AlphaScreen His-mHTT/GST-CaM binding, luminescence | inhibition, % at 15 µM | 3.6% of 190,000 active | AID 1671202
Pf apPOL inh: Pf-apPOL DNA polymerase inhibition; Recombinant Pf-apPOL, molecular beacon fluorescence, 1.5 h; inhibition, % at 10 µM; 0.25% of 210,000 active; AID 1794808
Numbers stand for hits; – = inactive; · = no result shown; + = active, no number. This is a sample that favours compounds with a hit; in the whole collection about 3.6% have one here. Rule as the data show it: active = inhibition above about 50%; inactive = the rest.

SMILES	mHTT-CaM PPI inh	Pf apPOL inh
Cc1ccc(-c2nc(C3CCN(S(=O)(=O)c4ccc(C)c(C)c4)CC3)no2)cc1	–	–
CCOc1ccccc1CN1CCc2nc(N3CCN(c4ccccc4F)CC3)ncc2C1	66	–
Cc1ccc2nc(NC(=O)c3cc([N+](=O)[O-])ccc3Cl)sc2c1	–	–
NC(=NOC(=O)c1ccc(Cl)cc1)c1ccc(S(=O)(=O)N2CCOCC2)cc1	·	–
COc1ccc(-n2nc3c(c2NC(=O)c2cccs2)CS(=O)C3)cc1 (configuration not stated)	–	–
COc1ccc(NC(=O)N2CC3CC2CC3NS(=O)(=O)c2ccccc2)cc1F (configuration not stated)	–	–
CCOC(=O)C(CCC#N)(CCC#N)C(C)=O	·	–
N#Cc1ccc(CNC(=S)Nc2ccc(Cl)c(Cl)c2)cc1	·	61
Cc1ccc(Cl)cc1NC(=O)Cn1[nH]c2c(cnc3ccc(F)cc32)c1=O	–	–
Cc1ccc2nc(-c3cc(N=Cc4ccc([N+](=O)[O-])cc4)ccc3O)oc2c1	–	–
OC(COCC12CC3CC(CC(C3)C1)C2)CN1CCN(c2cccc(Cl)c2)CC1 (configuration not stated)	99	–
Cc1cccc(NC(=O)c2ccco2)c1	–	–
Cc1cccc(N2C(=O)c3ccccc3C2C(=O)NC2CCCCC2)c1C (configuration not stated)	–	–
CCn1c(/C(C#N)=C/c2ccccc2Cl)nc2ccccc21	–	–
O=C(CCCc1ccccc1)N1CCCn2nc(-c3ccc(Cl)cc3)cc2C1	88	–
COc1ccc(NC(=O)c2cc(Cl)c(OC)c(Cl)c2)cc1	–	–
NC(=O)C(=O)Nc1nc(-c2ccccc2)cs1	–	–
CN(C)CCC(c1ccc(Cl)cc1)c1ccccn1 (configuration not stated)	·	–
Cn1c(C(=O)NCCN2CCCCC2)cc2c1CCN(Cc1cccc(F)c1)C2	–	–
Cc1ccccc1C1CCCN1C(=O)NC(C)C (configuration not stated)	–	–
CCn1cc2c(c1-c1ccccc1)c(=O)n(C)c(=O)n2C	–	–
O=c1[nH]c2ccc(S(=O)(=O)NCc3ccco3)cc2s1	–	–
COc1ccc(NC(=O)c2cccnc2)cc1	–	–
COc1ccccc1-c1cn[nH]c1-c1ccc(OCC=C(C)C)cc1O	68	–
O=C(CSC1CCCCC1)N1CCCCCC1	–	–
SMILES	mHTT-CaM PPI inh	Pf apPOL inh
COc1ccc(NC(=O)C2CC(=O)N(C)C(=Nc3ccc(Cl)c(Cl)c3)S2)cc1 (configuration not stated)	85	–
CS(=O)(=O)N1CCN(c2ccc([N+](=O)[O-])c(NCc3ccccc3)c2)CC1	–	–
C=CCNC(=O)c1oc2ccc(S(=O)(=O)N3CCCCCC3)cc2c1C	–	–
COc1ccc(-c2c(C)oc3cc(OCCN4CCC(C)CC4)ccc3c2=O)cc1	–	–
COc1cc(OC)c2c(-c3ccccc3)cc(=O)oc2c1C(CC(=O)N1CCOCC1)c1ccc(N(C)C)cc1 (configuration not stated)	66	–
Cc1ccc2c(c1)C1C=CCC1C(c1ccccc1Cl)N2 (configuration not stated)	83	–
COc1cc(OC)c2ccc(=O)oc2c1C(CCN1CCCC1)c1ccc2c(c1)OCO2 (configuration not stated)	–	–
CC(CCc1ccccc1)Nc1nc(Cl)nc(NCCN2CCOCC2)n1 (configuration not stated)	62	–
O=c1c(N=Cc2ccccc2)cc2[nH]c3ccccc3c2n1-c1ccccc1	99.0	–
Cc1ccc(S(=O)(=O)N=C2C=CC(=NS(=O)(=O)c3ccc(C)cc3)C=C2)cc1	–	–
COc1cc(/C=C(\C#N)c2[nH]nc(N)c2C#N)cc(OC)c1OC	–	–
O=C(OCc1cn([C@H]2CN(Cc3cccs3)[C@@H](c3ccc(Cl)cc3)C[C@@H]2O)nn1)c1ccccc1	100.2	–
CCC(=O)N1CCc2cc(OC)c(OC)cc2C1COc1ccc2c(C)cc(=O)oc2c1 (configuration not stated)	–	–
CN(C)C=C1Cc2ccccc2C1=O	·	–
CC1CCCN(S(=O)(=O)c2ccc(Cl)cc2)C1 (configuration not stated)	–	–
COc1ccc(-c2ccc([C@H]3[C@@H]4C=CCC[C@@]4(C)C(=O)N3Cc3ccccc3)c(F)c2)cc1	–	–
CCc1nnc(NC(=O)c2ccc([N+](=O)[O-])cc2)s1	–	–
Cc1cccc(N2C(=O)NC(=O)/C(=C\c3cn(CC(=O)N4CCCC4)c4ccccc34)C2=O)c1C	–	–
O=C1C(=Cc2ccccc2F)Oc2cc(O)ccc21	–	–
Cc1cccc(N2COc3ccc(Br)cc3C2)c1	99	–
Cc1sc2ccn(Cc3ccc(F)cc3)c(=O)c2c1C(=O)N1CCCCCC1	64	–
Cc1c(C)c(C)c(C#CCO)c(C)c1C	·	–
Cc1oc(C2CCN(C(=O)c3ccccn3)CC2)nc1C(=O)N1CCOCC1	–	–
COc1ccccc1CC(=O)NCCCc1ccccc1	–	–
C=C(C)CC1Nc2ccccc2NC1CC(=C)C (configuration not stated)	56	·
SMILES	mHTT-CaM PPI inh	Pf apPOL inh
COc1cccc(C(=O)N2CCc3c(c(C(=O)NCc4ccccc4)nn3C)C2)c1	69	–
Cc1ccc(CNC(=O)C(=O)Nc2cccc(C)c2)cc1	–	–
O=C(Nc1ccccc1F)N1CCC2(CC1)Nc1ccccc1-n1cccc12	50	–
CCCS(=O)(=O)N1CCc2ccc(NC(=O)c3cn(C)nc3OC)cc2C1	–	–
COc1ccc(C(Nc2cccc(C)n2)c2ccc3cccnc3c2O)cc1 (configuration not stated)	100	–
COc1cccc(C2C3CN(Cc4ccccc4)CC=C3C(C(=O)O)=C(N)C2(C#N)C#N)c1 (configuration not stated)	–	94
COc1cc(CNC2CCCCCC2)c([N+](=O)[O-])cc1OC	–	–
COc1ccc(C(C)NC(=O)c2cc(NC(C)=O)cc3nc(C)ccc23)cc1 (configuration not stated)	54	–
COc1ccc(C2/C=C\CN(S(=O)(=O)c3ccc4ccccc4c3)CC(=O)N2Cc2ccc(F)cc2)cc1 (configuration not stated)	–	–
O=C(ON=C1c2ccccc2-c2ccccc21)c1ccccc1F	–	–
COc1cccc(NC(c2ccccn2)c2ccc3cccnc3c2O)c1 (configuration not stated)	99	–
CC(=O)c1ccc(NC(=O)Cc2ccc(F)cc2)cc1	–	–
O=C(O)C1CSC(c2cc(Br)ccc2O)N1 (configuration not stated)	56	–
Cc1ccc(CC(=O)N2CCc3c(c(C(=O)NCc4ccc(Cl)cc4)nn3C)C2)cc1	78.5	–
O=[N+]([O-])c1cc(C(F)(F)F)cc([N+](=O)[O-])c1NCCCn1ccnc1	·	–
O=c1oc2ccc(Cl)cc2n1CNc1ccccc1F	–	63
COc1ccc(CNc2nc(-c3ccccc3)nnc2C)cc1	56	–
NC(N)=NN=C(/C=C/c1ccc([N+](=O)[O-])o1)/C=C/c1ccc([N+](=O)[O-])o1	100	·
O=C(NC1CC1)c1nc(N2CCCCCC2)c2oc3ccccc3c2n1	52	–
Cc1c(-c2noc(-c3ccccc3F)n2)nnn1Cc1ccc(F)cc1	–	–

Source: PubChem (University of Kansas High Throughput Screening Laboratory)
